Measurements as given in PubChem BioAssay.
Records with an inconclusive call do not appear. The source made the active and inactive calls.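 Rule for the calls, unless noted: active = differentiation response of at least 50%, scaled between solvent and reference control, from cells with both markers; inactive = the rest.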

How the values were obtained:
[1] = yeast TOR pathway RPL19A-GFP modulators, primary screen, cell-based, S. cerevisiae, multiplex flow cytometry (AID 1862; in the data active = percent of DMSO control GFP below about 86%;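 note: lower values mimic rapamycin by blocking the RPL19A rise seen in DMSO cells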); conditions: S. cerevisiae RPL19A-GFP strain, flow cytometry fluorescence, 3 h; at 10 µM; stronger effect = lower value
[2] = modulators of MEP2-GFP levels in yeast, primary screen, S. cerevisiae, multiplex flow cytometry (AID 1867;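 active = GFP response, as percent of the DMSO control, above the screen-wide mean plus 3 SD, about 139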;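 note: median GFP channel fluorescence of barcode-gated MEP2-GFP cells measured by flow cytometry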); conditions: S. cerevisiae MEP2-GFP strain, 3 h, at 10 µM, stronger effect = higher value, 100% means same as DMSO wells
[3] = modulators of CIT2-GFP expression in yeast, primary screen, S. cerevisiae, GFP fusion, multiplex flow cytometry (AID 1870;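 active = percent response above a set limit, the screen-wide mean plus 3 SD, cut at about 130% in these data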;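 note: barcoded CIT2-GFP strain pooled with four other GFP strains with rapamycin as positive control; median GFP fluorescence per well over plate mean of DMSO wells so 100% = DMSO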); conditions: 3 h, at 10 µM, stronger effect = higher value
[4] = modulators of LAP4-GFP expression in yeast, primary screen, S. cerevisiae, multiplex flow cytometry (AID 1873;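 active = GFP signal, as percent of the solvent control, above the screen mean plus 3 SD, about 149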); conditions: 3 h, at 10 µM, stronger effect = higher value
[5] = modulators of AGP1-GFP expression in yeast TOR pathway, primary screen, cell-based, multiplex flow cytometry, S. cerevisiae (AID 1887;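 active = GFP signal above the screen-wide mean plus 3 SD, that is over about 124.5% of the solvent control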;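 note: AGP1-GFP fusion strain of S. cerevisiae within a five-strain barcoded multiplex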); conditions: 3 h, at 10 µM, stronger effect = higher value
[6] = inhibitors of CD8+ T cell-vesicle binding, pilot screen, LFA-1/ICAM-1 modulator project, MLPCN validation set, flow cytometry (AID 2523;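 active = response below a set limit, under 55% cells CD8-positive and vesicle-bound, and CD8 cells' 90th-percentile brightness under 279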;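 for vesicle binding response: mean PE anti-B7-1 fluorescence of CD8+ cells relative to row control; 100% = QL9-loaded vesicles with DMSO vehicle in the same plate row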); conditions: 2C mouse CD8+ T cells, at 7 µM, stronger effect = lower value; double positive events: measured here: CD8+/vesicle+ event percentage
[7] = biological target: Integrin beta-1 (Homo sapiens) + Integrin alpha-4 (Homo sapiens) (UniProt P13612+P05556); assay: inhibition of HUTS-21 binding to VLA-4, pilot screen, VLA-4 allosteric modulator project, U937 cells, HUTS-21 mAb, flow cytometry, validation set (AID 2674;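 active = inhibition above 50%, about 3 SD of the validation set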;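 note: antibody binding induced by the VLA-4 ligand LDV present at three times its Kd; 0% = LDV ligand with antibody and no compound and 100% = antibody without LDV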); conditions: HUTS-21 LIBS mAb binding, at 6.7 µM, stronger effect = higher value, binding induced by LDV ligand
Integrin beta-1 (Homo sapiens) + Integrin alpha-4 (Homo sapiens), sequence (P05556 whole entry, looked up): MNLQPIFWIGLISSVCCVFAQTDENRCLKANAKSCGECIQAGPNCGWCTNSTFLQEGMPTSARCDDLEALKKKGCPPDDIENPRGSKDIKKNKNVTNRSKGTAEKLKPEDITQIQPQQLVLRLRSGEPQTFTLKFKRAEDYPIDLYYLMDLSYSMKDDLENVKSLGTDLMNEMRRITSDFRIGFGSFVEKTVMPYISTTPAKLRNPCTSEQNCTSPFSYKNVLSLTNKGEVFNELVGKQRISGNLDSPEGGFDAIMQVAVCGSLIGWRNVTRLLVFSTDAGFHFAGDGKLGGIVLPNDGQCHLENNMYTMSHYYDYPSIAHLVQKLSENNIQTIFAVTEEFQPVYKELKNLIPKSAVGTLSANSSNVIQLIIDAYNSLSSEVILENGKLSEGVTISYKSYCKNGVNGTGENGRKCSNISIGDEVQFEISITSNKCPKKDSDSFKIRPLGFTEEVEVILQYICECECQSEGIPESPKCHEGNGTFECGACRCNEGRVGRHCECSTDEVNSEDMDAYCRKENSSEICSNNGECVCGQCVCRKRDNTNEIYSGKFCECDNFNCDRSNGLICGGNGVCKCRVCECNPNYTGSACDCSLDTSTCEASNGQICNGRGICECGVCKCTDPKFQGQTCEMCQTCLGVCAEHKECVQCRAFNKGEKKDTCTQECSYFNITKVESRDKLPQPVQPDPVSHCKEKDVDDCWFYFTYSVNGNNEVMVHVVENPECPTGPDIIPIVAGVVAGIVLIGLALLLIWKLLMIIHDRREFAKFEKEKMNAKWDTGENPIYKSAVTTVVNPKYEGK
Integrin beta-1 (Homo sapiens) + Integrin alpha-4 (Homo sapiens), sequence (P13612 whole entry, looked up): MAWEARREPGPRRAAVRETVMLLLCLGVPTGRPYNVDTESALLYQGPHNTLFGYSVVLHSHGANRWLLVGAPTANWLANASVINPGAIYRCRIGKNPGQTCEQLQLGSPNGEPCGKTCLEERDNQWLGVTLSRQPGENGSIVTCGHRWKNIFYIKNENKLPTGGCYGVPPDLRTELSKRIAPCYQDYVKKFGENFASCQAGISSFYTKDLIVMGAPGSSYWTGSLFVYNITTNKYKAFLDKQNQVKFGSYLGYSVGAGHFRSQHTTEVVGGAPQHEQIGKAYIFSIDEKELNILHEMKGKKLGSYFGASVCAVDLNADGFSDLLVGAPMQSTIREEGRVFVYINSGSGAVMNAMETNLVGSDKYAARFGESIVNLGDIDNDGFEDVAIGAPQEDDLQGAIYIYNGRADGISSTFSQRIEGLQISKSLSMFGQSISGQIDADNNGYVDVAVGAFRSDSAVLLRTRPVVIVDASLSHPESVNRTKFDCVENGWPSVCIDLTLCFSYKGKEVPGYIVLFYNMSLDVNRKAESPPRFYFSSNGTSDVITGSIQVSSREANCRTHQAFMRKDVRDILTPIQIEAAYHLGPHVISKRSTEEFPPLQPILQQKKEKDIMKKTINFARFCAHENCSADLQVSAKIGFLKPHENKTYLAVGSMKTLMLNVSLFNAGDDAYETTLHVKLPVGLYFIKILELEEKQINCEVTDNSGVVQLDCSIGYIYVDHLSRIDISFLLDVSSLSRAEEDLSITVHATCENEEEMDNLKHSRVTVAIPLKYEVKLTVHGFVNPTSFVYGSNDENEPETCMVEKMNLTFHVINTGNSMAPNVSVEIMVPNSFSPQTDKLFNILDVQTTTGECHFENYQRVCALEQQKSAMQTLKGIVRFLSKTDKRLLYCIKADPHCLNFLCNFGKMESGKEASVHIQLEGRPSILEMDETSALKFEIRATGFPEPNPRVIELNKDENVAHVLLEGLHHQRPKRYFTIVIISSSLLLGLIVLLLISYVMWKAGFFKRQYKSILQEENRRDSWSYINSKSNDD

[8] = superoxide lowering in aged yeast cells, pilot screen, validation compound set (AID 2706;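 active = superoxide response below 65% of plate, a cut near 3 SD across the whole screen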;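 note: yeast exposed to compound for one week at 30 degrees C before staining; 100% = mean of all compound wells on the same plate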); conditions: S. cerevisiae aging, superoxide DHE fluorescence; at 10 µM; stronger effect = lower value
[9] = biological target: Beta-adrenergic receptor kinase 1 (Homo sapiens) (UniProt P25098); assay: GRK2 binders displacing RNA aptamer, biochemical, validation, human GRK2, bead flow cytometry (AID 488806;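 active = aptamer binding inhibition above 30%, about 3 SD of noise from non-fluorescent compounds; inactive = inhibition at or below 30%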); conditions: bead-bound GRK2, FAM-aptamer displacement, at 10 µM, stronger effect = higher value
Beta-adrenergic receptor kinase 1 (Homo sapiens), sequence (P25098 whole entry, looked up): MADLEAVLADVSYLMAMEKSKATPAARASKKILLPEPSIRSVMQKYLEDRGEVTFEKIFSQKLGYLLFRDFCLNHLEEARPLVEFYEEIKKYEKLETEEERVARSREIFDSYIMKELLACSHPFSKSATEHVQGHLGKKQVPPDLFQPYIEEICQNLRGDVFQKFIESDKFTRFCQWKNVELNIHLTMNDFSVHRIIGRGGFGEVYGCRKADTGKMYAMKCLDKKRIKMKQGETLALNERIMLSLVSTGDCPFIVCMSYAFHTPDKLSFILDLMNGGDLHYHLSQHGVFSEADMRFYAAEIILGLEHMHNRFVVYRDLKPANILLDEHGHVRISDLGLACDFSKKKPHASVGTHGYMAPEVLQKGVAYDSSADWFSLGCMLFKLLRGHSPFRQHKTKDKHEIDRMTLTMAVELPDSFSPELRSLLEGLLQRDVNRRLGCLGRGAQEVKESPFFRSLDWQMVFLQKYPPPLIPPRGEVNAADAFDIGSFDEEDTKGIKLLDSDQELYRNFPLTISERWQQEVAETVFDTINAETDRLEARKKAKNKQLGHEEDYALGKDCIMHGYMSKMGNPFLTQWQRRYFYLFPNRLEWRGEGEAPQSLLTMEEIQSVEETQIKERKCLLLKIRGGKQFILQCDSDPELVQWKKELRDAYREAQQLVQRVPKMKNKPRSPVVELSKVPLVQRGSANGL

[10] = biological target: Beta-2 adrenergic receptor (Homo sapiens) (UniProt P07550); assay: beta2AR agonists driving receptor internalization, pilot screen, cell-based, FAP fluorogen, flow cytometry, validation set (AID 504459;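 active = percent response above 42, roughly 3 SD of non-fluorescent test compounds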;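 note: agonist-driven loss of surface beta2AR via internalization measured by FAP dye flow cytometry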); conditions: Am2.2-beta2AR cells, FAP surface receptor flow cytometry; at 10 µM; stronger effect = higher value
Beta-2 adrenergic receptor (Homo sapiens), sequence (P07550 whole entry, looked up): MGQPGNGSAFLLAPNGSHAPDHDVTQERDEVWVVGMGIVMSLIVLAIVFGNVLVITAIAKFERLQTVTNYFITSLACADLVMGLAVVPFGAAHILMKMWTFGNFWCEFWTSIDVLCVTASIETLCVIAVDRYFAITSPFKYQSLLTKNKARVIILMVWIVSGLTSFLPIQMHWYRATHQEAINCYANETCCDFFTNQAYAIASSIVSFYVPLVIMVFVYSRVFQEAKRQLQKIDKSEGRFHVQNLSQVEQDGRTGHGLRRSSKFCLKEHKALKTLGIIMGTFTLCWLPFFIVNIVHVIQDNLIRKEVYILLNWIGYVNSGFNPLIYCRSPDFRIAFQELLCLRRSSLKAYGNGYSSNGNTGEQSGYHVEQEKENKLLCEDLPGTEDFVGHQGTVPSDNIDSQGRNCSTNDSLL

[11] = biological target: AP-2 complex subunit beta (Homo sapiens) (UniProt P63010); assay: inhibitors of arrestin peptide binding to AP2, pilot screen, biochemical, validation set, GST-AP2 beads, flow cytometry (AID 504541;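 active = inhibition above 54%, about 3 SD of non-fluorescent compounds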;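 note: AP2 carries R879A mutation and is captured from E. coli lysate; bead-bound FITC arrestin peptide fluorescence measuring arrestin peptide binding to AP2; 0% = DMSO wells and 100% = excess unlabeled arrestin peptide control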); conditions: FITC arrestin peptide, at 10 µM, stronger effect = higher value, AP2 beta2 appendage fragment, R879A mutant
AP-2 complex subunit beta (Homo sapiens), sequence (P63010 whole entry, looked up, the tested form may be a part, one chain of several): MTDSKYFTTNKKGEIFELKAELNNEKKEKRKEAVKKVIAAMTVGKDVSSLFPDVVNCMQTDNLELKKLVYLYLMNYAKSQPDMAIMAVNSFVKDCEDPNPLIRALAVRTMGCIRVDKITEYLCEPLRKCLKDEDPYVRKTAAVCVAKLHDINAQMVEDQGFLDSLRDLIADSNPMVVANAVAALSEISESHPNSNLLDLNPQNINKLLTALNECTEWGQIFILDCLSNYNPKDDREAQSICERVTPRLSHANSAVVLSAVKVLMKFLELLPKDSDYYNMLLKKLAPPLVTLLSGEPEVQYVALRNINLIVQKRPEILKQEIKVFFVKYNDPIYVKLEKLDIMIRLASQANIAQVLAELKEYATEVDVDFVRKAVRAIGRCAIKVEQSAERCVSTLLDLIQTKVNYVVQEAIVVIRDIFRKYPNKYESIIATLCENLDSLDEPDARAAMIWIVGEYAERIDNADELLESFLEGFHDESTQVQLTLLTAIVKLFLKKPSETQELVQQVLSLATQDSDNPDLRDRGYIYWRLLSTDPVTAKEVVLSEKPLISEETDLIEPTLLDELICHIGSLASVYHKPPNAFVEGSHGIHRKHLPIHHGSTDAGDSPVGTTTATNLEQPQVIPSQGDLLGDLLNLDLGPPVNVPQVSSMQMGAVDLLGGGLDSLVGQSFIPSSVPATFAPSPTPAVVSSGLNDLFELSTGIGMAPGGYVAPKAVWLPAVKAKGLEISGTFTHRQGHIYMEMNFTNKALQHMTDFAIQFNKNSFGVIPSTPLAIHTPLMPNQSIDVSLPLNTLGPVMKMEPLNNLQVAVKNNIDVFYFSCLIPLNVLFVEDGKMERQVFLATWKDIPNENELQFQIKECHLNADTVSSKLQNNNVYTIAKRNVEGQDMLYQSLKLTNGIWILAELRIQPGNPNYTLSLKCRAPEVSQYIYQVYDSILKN

[12] = yeast V-ATPase proton transport modulators, S. cerevisiae, pHLuorin, HTS validation (AID 504600; in the data active = response above about 15%;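 note: plate controls were DMSO for no effect and reference compound for full effect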); conditions: S. cerevisiae pHLuorin cytosolic pH, at 10 µM, stronger effect = higher value
[13] = tested on: anti-desmoglein-3 scFv antibody binding to human DSG3; assay: inhibitors of anti-DSG3 scFv binding to DSG3, pilot screen, biochemical, validation compound set, bead-based, flow cytometry (AID 588368;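 active = binding below the plate cutoff, the plate median minus 3 SD, with a reading above zero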;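 note: signal is the median channel fluorescence of bead-bound GFP antibody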); conditions: Protein G beads, DSG3-Fc, scFv-GFP binding, at 10 µM, stronger effect = lower value
[14] = inhibitors of fungal efflux pumps CDR1, CDR2, MDR1, pilot screen, validation compound set, multiplex, phenotypic (AID 588506;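 active = efflux inhibition above 0.42, the validation set average plus 4 SD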;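 note: Nile Red retained in cells so higher fluorescence means more efflux inhibition; 0 = negative control wells and 1 = enniatin B 25 µM full block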); conditions: S. cerevisiae pump-expressing triplex, Nile Red efflux flow cytometry; at 10 µM; stronger effect = higher value; the pumps come from Candida albicans
[15] = biological target: ATP-binding cassette sub-family B member 6 (Homo sapiens) (UniProt Q9NP58); assay: ABCB6 transporter inhibitors, pilot screen, K562-ABCB6 cells, flow cytometry, validation set (AID 588550;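 active = inhibition above the screen-wide mean plus 3 SD, about 51%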;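 note: 0% = DMSO wells and 100% = benzethonium chloride 70 µM positive control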); conditions: K562-ABCB6 porphyrin accumulation, 1 h, at 10 µM, stronger effect = higher value
ATP-binding cassette sub-family B member 6 (Homo sapiens), sequence (Q9NP58 whole entry, looked up): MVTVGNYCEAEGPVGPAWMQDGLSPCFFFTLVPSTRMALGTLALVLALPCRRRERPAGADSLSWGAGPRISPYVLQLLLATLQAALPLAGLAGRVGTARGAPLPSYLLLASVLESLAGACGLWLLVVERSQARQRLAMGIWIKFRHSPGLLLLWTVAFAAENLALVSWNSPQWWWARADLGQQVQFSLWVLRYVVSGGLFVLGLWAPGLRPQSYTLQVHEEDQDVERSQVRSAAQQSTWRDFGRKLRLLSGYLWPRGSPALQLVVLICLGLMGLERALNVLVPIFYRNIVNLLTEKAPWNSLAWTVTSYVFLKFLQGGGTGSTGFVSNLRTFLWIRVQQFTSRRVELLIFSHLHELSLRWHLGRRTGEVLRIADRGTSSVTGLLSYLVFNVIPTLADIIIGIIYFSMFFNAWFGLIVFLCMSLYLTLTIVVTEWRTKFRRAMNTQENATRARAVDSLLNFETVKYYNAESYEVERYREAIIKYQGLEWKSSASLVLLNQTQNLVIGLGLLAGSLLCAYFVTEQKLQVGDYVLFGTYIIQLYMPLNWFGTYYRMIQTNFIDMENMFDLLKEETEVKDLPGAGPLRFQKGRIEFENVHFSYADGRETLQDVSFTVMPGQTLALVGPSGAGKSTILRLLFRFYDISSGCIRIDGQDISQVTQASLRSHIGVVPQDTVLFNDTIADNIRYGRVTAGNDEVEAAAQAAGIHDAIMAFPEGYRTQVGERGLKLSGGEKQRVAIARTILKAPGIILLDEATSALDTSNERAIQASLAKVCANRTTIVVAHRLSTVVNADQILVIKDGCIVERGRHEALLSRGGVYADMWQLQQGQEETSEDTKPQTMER

[16] = promoters of myeloid differentiation in arrested cells, primary screen, cell-based, GFP/MAC1 double positive, flow cytometry, validation set (AID 588685); conditions: ER-HoxA9 marrow cells, stronger effect = higher value, normalized: vehicle 0, fulvestrant 100;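 note: compound exposure lasts four days before antibody staining and flow analysis; 0% = DMSO wells and 100% = 5 µM fulvestrant positive control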

CCOc1ncnc2c1[nH]c1ccccc12
active: response [12] 19.2%
inactive: percent of DMSO control GFP [1] 99.7% | GFP response vs DMSO [2] 98.5% | percent response of DMSO control [3] 104% | GFP response vs DMSO [4] 88% | GFP response, % of DMSO [5] 85.7% | vesicle binding response [6] 354% | inhibition [7] -8.62% | superoxide response (% of plate) [8] 101% | aptamer binding inhibition [9] 4% | response [10] 14.8% | inhibition [11] -7.64% | binding (% of control) [13] 98.9% | efflux inhibition (fraction of control) [14] 0.01 | inhibition [15] 8% | differentiation response [16] -31.2%
52.2%: double positive events [6]

Cc1ccc(S(=O)(=O)NC(=O)NN2CCCCCC2)cc1
61.4%: double positive events [6]
inactive: percent of DMSO control GFP [1] 102% | GFP response vs DMSO [2] 110% | percent response of DMSO control [3] 100% | GFP response vs DMSO [4] 96.6% | GFP response, % of DMSO [5] 97.5% | vesicle binding response [6] 226% | inhibition [7] 29.6% | superoxide response (% of plate) [8] 92.2% | aptamer binding inhibition [9] 4% | response [10] -9.17% | inhibition [11] 3.4% | response [12] -0.51% | binding (% of control) [13] 99.7% | efflux inhibition (fraction of control) [14] -0.04 | inhibition [15] -2% | differentiation response [16] 14.9%

CC(C)(C)C(=O)N1CCCC1C(=O)O (stereo not drawn)
65.6%: double positive events [6]
inactive: percent of DMSO control GFP [1] 104% | GFP response vs DMSO [2] 96.6% | percent response of DMSO control [3] 99% | GFP response vs DMSO [4] 99.5% | GFP response, % of DMSO [5] 106% | vesicle binding response [6] 141% | inhibition [7] 4.84% | superoxide response (% of plate) [8] 95.6% | aptamer binding inhibition [9] 11% | response [10] -4.87% | inhibition [11] -2.34% | response [12] -11% | binding (% of control) [13] 103% | efflux inhibition (fraction of control) [14] -0.04 | inhibition [15] 2% | differentiation response [16] 11.8%

CC12CN3CC(C)(CN(C1)C3c1ccc(Br)cc1O)C2 (stereo not drawn)
57.2%: double positive events [6]
active: response [12] 19%
inactive: percent of DMSO control GFP [1] 101% | GFP response vs DMSO [2] 108% | percent response of DMSO control [3] 108% | GFP response vs DMSO [4] 123% | GFP response, % of DMSO [5] 106% | vesicle binding response [6] 197% | inhibition [7] 6.55% | superoxide response (% of plate) [8] 127% | aptamer binding inhibition [9] -3% | response [10] -11.7% | inhibition [11] -45.4% | binding (% of control) [13] 103% | efflux inhibition (fraction of control) [14] 0.21 | inhibition [15] -1% | differentiation response [16] 2.89%

CC(=O)OCC#CCSc1nc2ccccc2n1C
57.8%: double positive events [6]
inactive: percent of DMSO control GFP [1] 97.6% | GFP response vs DMSO [2] 89.7% | percent response of DMSO control [3] 96.7% | GFP response vs DMSO [4] 103% | GFP response, % of DMSO [5] 92.9% | vesicle binding response [6] 163% | inhibition [7] -8.62% | superoxide response (% of plate) [8] 95% | aptamer binding inhibition [9] 2% | response [10] 7.19% | inhibition [11] 14.1% | response [12] 2.63% | binding (% of control) [13] 94.9% | efflux inhibition (fraction of control) [14] -0.21 | inhibition [15] 12% | differentiation response [16] -7.2%

O=C(Cc1ccccc1)NNC(=O)Cc1ccccc1
63.3%: double positive events [6]
inactive: percent of DMSO control GFP [1] 101% | GFP response vs DMSO [2] 108% | percent response of DMSO control [3] 102% | GFP response vs DMSO [4] 94% | GFP response, % of DMSO [5] 98.9% | vesicle binding response [6] 224% | inhibition [7] -5.64% | superoxide response (% of plate) [8] 113% | aptamer binding inhibition [9] -1% | response [10] -7.57% | inhibition [11] 53.7% | response [12] -12.3% | binding (% of control) [13] 91.9% | efflux inhibition (fraction of control) [14] 0.27 | inhibition [15] 2% | differentiation response [16] 24.7%

C[C@H]1O[C@@H](O[C@H]2[C@@H](O)C[C@H](O[C@H]3[C@@H](O)C[C@H](O[C@H]4CC[C@@]5(C)[C@H](CC[C@@H]6[C@@H]5C[C@@H](O)[C@]5(C)[C@@H](C7=CC(=O)OC7)CC[C@]65O)C4)O[C@@H]3C)O[C@@H]2C)C[C@H](O)[C@@H]1O
62.7%: double positive events [6]
inactive: percent of DMSO control GFP [1] 100% | GFP response vs DMSO [2] 105% | percent response of DMSO control [3] 95.5% | GFP response vs DMSO [4] 93.7% | GFP response, % of DMSO [5] 93.7% | vesicle binding response [6] 151% | inhibition [7] 11% | superoxide response (% of plate) [8] 90.7% | aptamer binding inhibition [9] -2% | response [10] 12.4% | inhibition [11] -11.4% | response [12] 1.64% | binding (% of control) [13] 103% | efflux inhibition (fraction of control) [14] -0.07 | inhibition [15] -10% | differentiation response [16] 5.67%

O=C(O)c1cccnc1Nc1cccc(C(F)(F)F)c1
63.3%: double positive events [6]
active: efflux inhibition (fraction of control) [14] 0.48
inactive: percent of DMSO control GFP [1] 95.9% | GFP response vs DMSO [2] 130% | percent response of DMSO control [3] 110% | GFP response vs DMSO [4] 83.6% | GFP response, % of DMSO [5] 93.3% | vesicle binding response [6] 214% | inhibition [7] 7.43% | superoxide response (% of plate) [8] 98.6% | aptamer binding inhibition [9] 6% | response [10] 6.98% | inhibition [11] 47.1% | response [12] -7.29% | binding (% of control) [13] 102% | inhibition [15] 15% | differentiation response [16] 7.37%

Cc1ccc(C2=NOC(=O)/C2=C\C=C\c2ccccc2)cc1
69.9%: double positive events [6]
inactive: percent of DMSO control GFP [1] 107% | GFP response vs DMSO [2] 101% | percent response of DMSO control [3] 108% | GFP response vs DMSO [4] 139% | GFP response, % of DMSO [5] 73.5% | vesicle binding response [6] 167% | inhibition [7] 33.8% | superoxide response (% of plate) [8] 113% | aptamer binding inhibition [9] -4% | response [10] 34% | inhibition [11] 13% | response [12] -2.56% | binding (% of control) [13] 105% | efflux inhibition (fraction of control) [14] -0.17 | inhibition [15] -16% | differentiation response [16] -4.57%
